Measurements: PubChem BioAssay (NCI)
About 83,000 compounds went through this panel and 20% of them were active in at least one assay; those are over-represented in the sample as a whole.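 Cell lines were cultured in 96-well plates, exposed to a single compound concentration, and assessed for percent growth 48 hours later.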 Values without a mark were called inactive. Active and inactive are the calls of the source. Rule for the calls: active = growth percent below 10; inactive = the rest.

What was measured:
Assay in all cases: NCI-60 one-dose screen, 48 h (100 = growth as untreated, 0 = no growth, -100 = all killed)
NCI-H23 lung = conditions: 10 µM unless noted
NCI-H226 lung = conditions: 10 µM unless noted
NCI-H322M lung = conditions: 10 µM unless noted
HOP-62 NSCLC = conditions: 10 µM unless noted
NCI-H460 lung = conditions: 10 µM unless noted
HOP-92 NSCLC = conditions: 10 µM
NCI-H522 lung = conditions: 10 µM unless noted
A549/ATCC NSCLC = conditions: 10 µM unless noted
786-0 renal = conditions: 10 µM unless noted
COLO 205 colon = conditions: 10 µM unless noted
DU-145 prostate = conditions: 10 µM unless noted
K-562 leukemia = conditions: 10 µM unless noted
MALME-3M melanoma = conditions: 10 µM unless noted
MDA-MB-231 breast = conditions: 10 µM unless noted
SF-268 CNS = conditions: 10 µM unless noted
SF-295 CNS = conditions: 10 µM unless noted
SF-539 CNS = conditions: 10 µM unless noted
UACC-257 melanoma = conditions: 10 µM unless noted

Row | SMILES | growth (NCI-H23 lung) | growth (NCI-H226 lung) | growth (NCI-H322M lung) | growth (HOP-62 NSCLC) | growth (NCI-H460 lung) | growth (HOP-92 NSCLC) | growth (NCI-H522 lung) | growth (A549/ATCC NSCLC) | growth (786-0 renal) | growth (COLO 205 colon) | growth (DU-145 prostate) | growth (K-562 leukemia) | growth (MALME-3M melanoma) | growth (MDA-MB-231 breast) | growth (SF-268 CNS) | growth (SF-295 CNS) | growth (SF-539 CNS) | growth (UACC-257 melanoma)
1 | COc1cc(/C=C2\C(=O)Nc3ccccc32)ccc1OCc1ccc(Cl)cc1 | 93.3% | 96.6% | 99.7% | 101% | 41.1% | 112% | 95.8% | 107% | 106% | 116% | 98.7% | 98.5% | 95.5% | 99% | 98.6% | 103% | 98% | 125%
2 | Cn1ccnc1C(=O)/C=C/c1ccc(CNC(=O)c2ccc(S(F)(F)(F)(F)F)cc2)cc1 | 3.4% (active) | 27% | 7.63% (active) | 17.5% | -18.1% (active) | 74.3% | 29.5% | 16% | 13.1% | 41.8% | 13.8% | 18.9% | 89.9% | 5.17% (active) | 6.38% (active) | 26.8% | -36% (active) | 89.9%
3 | CCN(CC)c1ccc2c(c1)Oc1nc(N)c(C#N)c(N)c1C2Sc1ccc(C)cc1 (stereo not drawn) | -90% (active) | -54.6% (active) | -92.7% (active) | -71% (active) | -40.4% (active) | -93.9% (active) | -75.6% (active) | -56.9% (active) | -92.6% (active) | -53.6% (active) | -95.5% (active) | 0.301% (active) | -92.9% (active) | -87.3% (active) | -52.7% (active) | -93.3% (active) | -97.8% (active) | -74.2% (active)
4 | CC/C(=C/c1cc(OC)ccc1O)c1ccc2cc(OC)ccc2[o+]1 | 64.2% | 78% | 84.2% | 69.8% | 33.6% | 71% | 24.2% | 58.3% | 65.9% | 56.1% | 68.6% | 20.3% | 53.1% | 66.2% | 61.6% | 52.2% | 52.7% | 65.6%
5 | O=C(NCCN1CCCC1)c1ccc(-c2nc3ccc4[nH]ncc4c3c3c2CCCC3)cc1 | -14.8% (active) | 13.6% | 3.73% (active) | 15.8% | -5.93% (active) | -15.4% (active) | -29.2% (active) | 6.08% (active) | 6.43% (active) | -14.8% (active) | 6.08% (active) | 0.479% (active) | -2.3% (active) | -2.53% (active) | -11.3% (active) | 3.28% (active) | -63.2% (active) | 23.8%
6 | CCn1c(SCC(=O)Nc2cccc(C(=O)/C=C/c3cc(OC)c(OC)c(OC)c3)c2)nc2ccccc2c1=O | -17.1% (active) | 11.5% | 54.4% | 53.8% | 2.34% (active) | 34.6% | 38% | 41.1% | 30.2% | 102% | 13.9% | 13.4% | 61.8% | 23.4% | 37.7% | 75% | 24% | 67.7%
